# Article PMC7862700, “An all-to-all approach to the identification of sequence-specific readers for epigenetic DNA modifications on cytosine”
# How the values were obtained:
# Experiment in all cases: DAPPL (digital affinity profiling via proximity ligation, sequencing); 10 mM Tris-HCl pH 7.5, 50 mM NaCl, 1 mM DTT, 4% glycerol, room temperature, 30 min; GST-TFs on glutathione beads, 16-mer random dsDNA library, 0.1% formaldehyde crosslink after washing; high values mean tight binding
# FEV = target: T1, FEV (Homo sapiens, UniProt Q99581 1-238); settings: protein: recombinant; tags: N-terminal GST; dsDNA, one strand shown
# T1 sequence: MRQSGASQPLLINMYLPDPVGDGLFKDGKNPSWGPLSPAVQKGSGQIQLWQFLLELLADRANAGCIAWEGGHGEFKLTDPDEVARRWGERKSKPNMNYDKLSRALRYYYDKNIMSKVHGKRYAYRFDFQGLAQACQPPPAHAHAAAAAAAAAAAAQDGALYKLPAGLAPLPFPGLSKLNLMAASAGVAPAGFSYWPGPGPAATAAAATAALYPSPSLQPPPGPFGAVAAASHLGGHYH
# Method in brief: (§1)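 Binding signal is defined as a hexamer's read frequency for one factor over its frequency for the tag-only sample. To obtain reads, GST-fused human transcription factors were expressed in yeast, captured on glutathione beads, barcoded with DNA and pooled with that sample. Pools met 200 nmole of a 16-mer random double-stranded DNA library in Tris/NaCl/DTT/glycerol buffer for 30 min at room temperature before washing, 0.1% formaldehyde crosslinking, proximity ligation (BsaI/T4 ligase, 1 h, 37 °C), PCR and Illumina NextSeq500 sequencing.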
# ETV5 = ETV5 (Homo sapiens, UniProt P41161 1-510); settings: protein: recombinant; tags: N-terminal GST; dsDNA, one strand shown
# Chain of ETV5 (P41161 whole entry): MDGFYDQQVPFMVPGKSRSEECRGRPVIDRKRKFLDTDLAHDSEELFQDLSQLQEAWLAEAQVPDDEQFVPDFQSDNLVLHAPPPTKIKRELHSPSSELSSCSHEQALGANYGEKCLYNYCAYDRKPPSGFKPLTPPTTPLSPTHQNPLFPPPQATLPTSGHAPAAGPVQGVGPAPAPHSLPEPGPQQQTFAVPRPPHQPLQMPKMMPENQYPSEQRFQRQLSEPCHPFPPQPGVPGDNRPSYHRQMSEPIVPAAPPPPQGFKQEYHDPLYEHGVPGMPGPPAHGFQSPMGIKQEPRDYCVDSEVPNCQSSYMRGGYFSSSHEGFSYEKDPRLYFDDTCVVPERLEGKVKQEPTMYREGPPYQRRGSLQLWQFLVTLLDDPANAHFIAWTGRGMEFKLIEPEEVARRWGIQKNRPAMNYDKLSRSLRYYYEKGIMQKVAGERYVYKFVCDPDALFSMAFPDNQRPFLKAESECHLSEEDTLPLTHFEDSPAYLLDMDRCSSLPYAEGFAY
# Method in brief: as §1
# HSF1 = HSF1 (Homo sapiens, UniProt Q00613 1-529); settings: protein: recombinant; tags: N-terminal GST; chain copies: 3; dsDNA, one strand shown
# Chain of HSF1 (Q00613 whole entry): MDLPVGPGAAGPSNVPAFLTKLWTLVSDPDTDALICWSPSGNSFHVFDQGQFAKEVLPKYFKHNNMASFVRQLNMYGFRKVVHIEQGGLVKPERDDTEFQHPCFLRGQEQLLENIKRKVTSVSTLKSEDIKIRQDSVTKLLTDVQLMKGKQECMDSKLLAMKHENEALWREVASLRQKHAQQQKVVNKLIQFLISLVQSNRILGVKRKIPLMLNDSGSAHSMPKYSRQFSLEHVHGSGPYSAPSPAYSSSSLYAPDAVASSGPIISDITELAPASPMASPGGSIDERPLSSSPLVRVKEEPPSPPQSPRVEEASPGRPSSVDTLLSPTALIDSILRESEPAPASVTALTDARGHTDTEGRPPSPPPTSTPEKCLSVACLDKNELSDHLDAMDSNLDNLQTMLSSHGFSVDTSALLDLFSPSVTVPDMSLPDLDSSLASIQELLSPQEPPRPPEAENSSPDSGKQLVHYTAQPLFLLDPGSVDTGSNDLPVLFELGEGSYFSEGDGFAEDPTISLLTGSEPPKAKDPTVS
# Method in brief: as §1
# SPIC = target: T2, SPIC (Homo sapiens, UniProt Q8N5J4 1-248); settings: protein: recombinant; tags: N-terminal GST; dsDNA, one strand shown
# T2 sequence: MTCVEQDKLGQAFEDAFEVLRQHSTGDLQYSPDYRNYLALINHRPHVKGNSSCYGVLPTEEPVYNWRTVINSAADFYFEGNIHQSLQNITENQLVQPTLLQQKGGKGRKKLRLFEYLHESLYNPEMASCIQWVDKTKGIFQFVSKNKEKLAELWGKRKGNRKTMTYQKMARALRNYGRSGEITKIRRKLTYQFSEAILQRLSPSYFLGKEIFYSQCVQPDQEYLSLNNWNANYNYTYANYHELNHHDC
# Method in brief: as §1
# ELF4 = ELF4 (Homo sapiens, UniProt Q99607 1-663); settings: protein: recombinant; tags: N-terminal GST; dsDNA, one strand shown
# Chain of ELF4 (Q99607 whole entry): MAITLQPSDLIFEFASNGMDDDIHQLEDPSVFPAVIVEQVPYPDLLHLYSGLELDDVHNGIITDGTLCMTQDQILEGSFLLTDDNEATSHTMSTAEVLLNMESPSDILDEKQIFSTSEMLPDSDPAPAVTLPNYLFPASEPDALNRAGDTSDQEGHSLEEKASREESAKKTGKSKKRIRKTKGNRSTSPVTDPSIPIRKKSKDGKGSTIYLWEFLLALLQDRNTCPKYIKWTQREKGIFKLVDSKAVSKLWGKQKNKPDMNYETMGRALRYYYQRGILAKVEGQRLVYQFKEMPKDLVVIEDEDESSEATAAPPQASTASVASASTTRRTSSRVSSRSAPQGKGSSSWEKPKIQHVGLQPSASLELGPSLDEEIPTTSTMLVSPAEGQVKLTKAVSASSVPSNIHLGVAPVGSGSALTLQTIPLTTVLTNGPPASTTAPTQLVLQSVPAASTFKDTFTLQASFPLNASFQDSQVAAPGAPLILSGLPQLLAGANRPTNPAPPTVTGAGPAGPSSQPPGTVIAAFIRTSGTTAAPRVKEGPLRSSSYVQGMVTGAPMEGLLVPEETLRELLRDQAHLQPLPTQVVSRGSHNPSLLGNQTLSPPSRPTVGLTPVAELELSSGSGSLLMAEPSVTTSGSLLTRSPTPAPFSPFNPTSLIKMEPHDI
# Method in brief: as §1
# ELK4 = target: T3, ELK4 (Homo sapiens, UniProt P28324-2 1-405); settings: protein: recombinant; tags: N-terminal GST; dsDNA, one strand shown
# T3 sequence: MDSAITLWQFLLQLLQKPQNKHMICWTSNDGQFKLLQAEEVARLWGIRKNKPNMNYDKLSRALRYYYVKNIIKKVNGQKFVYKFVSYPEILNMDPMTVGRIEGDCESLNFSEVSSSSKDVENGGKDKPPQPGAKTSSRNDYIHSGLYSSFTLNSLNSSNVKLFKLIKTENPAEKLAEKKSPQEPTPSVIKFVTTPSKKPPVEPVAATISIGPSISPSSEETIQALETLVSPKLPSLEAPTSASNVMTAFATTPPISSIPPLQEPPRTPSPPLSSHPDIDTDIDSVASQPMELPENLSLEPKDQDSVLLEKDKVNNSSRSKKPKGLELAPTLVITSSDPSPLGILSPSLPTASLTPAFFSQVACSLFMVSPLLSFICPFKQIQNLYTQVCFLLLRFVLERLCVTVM
# Method in brief: as §1
# ETV2 = target: T4, ETV2 (Homo sapiens, UniProt O00321 1-342); settings: protein: recombinant; tags: N-terminal GST; dsDNA, one strand shown
# T4 sequence: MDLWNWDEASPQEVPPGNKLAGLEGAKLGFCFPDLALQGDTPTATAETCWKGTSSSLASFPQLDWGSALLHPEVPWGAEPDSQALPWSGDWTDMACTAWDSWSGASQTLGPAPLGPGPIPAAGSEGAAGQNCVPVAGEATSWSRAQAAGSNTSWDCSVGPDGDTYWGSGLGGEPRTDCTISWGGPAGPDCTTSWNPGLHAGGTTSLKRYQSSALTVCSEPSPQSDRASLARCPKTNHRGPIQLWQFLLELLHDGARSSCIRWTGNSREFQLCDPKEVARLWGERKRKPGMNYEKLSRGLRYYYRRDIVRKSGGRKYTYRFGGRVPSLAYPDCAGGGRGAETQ
# Method in brief: as §1
# ELF3 = target: T5, ELF3 (Homo sapiens, UniProt P78545 1-371); settings: protein: recombinant; tags: N-terminal GST; dsDNA, one strand shown
# T5 sequence: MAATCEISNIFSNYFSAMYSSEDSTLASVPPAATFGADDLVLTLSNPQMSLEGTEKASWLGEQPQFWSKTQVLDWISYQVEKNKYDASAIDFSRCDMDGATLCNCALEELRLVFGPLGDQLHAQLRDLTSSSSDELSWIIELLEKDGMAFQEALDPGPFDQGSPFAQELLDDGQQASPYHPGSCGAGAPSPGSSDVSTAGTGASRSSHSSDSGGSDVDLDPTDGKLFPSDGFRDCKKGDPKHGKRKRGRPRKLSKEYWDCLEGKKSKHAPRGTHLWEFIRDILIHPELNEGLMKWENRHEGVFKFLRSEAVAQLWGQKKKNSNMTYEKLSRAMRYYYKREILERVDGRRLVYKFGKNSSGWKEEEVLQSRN
# Method in brief: as §1
# CRX = CRX (Homo sapiens, UniProt O43186 1-299); settings: protein: recombinant; tags: N-terminal GST; dsDNA, one strand shown
# Chain of CRX (O43186 whole entry): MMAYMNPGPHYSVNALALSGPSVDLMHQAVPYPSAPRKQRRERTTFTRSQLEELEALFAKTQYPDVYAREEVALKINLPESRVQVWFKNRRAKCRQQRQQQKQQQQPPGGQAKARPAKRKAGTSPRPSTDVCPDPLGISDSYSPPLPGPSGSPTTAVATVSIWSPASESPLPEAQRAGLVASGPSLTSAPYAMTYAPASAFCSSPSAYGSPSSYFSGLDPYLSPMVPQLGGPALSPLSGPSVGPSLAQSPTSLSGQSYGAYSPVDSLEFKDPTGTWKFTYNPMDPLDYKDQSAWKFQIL
# Method in brief: as §1
# ETV1 = ETV1 (Homo sapiens, UniProt P50549 1-477); settings: protein: recombinant; tags: N-terminal GST; dsDNA, one strand shown
# Chain of ETV1 (P50549 whole entry): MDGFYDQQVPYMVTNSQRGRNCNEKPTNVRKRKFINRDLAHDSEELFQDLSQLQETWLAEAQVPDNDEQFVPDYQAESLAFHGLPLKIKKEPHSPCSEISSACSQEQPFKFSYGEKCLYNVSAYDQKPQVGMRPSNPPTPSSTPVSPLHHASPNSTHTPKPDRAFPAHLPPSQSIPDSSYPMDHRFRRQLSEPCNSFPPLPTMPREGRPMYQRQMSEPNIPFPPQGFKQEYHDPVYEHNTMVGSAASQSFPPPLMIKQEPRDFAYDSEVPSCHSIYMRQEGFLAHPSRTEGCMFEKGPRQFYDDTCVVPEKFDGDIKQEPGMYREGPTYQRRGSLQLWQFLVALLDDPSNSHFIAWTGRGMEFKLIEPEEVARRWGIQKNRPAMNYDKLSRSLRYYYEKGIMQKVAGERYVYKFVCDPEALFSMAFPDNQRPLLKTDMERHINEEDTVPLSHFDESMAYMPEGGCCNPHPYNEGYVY
# Method in brief: as §1
# ERF = target: T6, ERF (Homo sapiens, UniProt P50548 1-548); settings: protein: recombinant; tags: N-terminal GST; dsDNA, one strand shown
# T6 sequence: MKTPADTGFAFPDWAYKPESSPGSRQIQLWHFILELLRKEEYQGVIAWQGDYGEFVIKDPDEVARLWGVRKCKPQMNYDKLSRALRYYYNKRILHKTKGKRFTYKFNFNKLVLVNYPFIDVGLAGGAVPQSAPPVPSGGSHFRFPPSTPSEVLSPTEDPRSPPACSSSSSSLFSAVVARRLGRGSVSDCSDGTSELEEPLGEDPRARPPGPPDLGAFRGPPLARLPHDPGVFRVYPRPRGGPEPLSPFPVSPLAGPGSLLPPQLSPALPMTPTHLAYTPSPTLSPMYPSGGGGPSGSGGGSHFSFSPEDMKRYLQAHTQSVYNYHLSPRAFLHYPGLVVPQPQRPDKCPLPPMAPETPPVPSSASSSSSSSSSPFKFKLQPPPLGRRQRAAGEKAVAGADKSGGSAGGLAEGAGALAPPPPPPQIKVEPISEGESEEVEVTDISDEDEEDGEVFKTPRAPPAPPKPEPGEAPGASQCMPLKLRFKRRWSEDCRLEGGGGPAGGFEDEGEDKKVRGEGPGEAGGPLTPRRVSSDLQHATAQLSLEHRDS
# Method in brief: as §1
# ETV3L = target: T7, ETV3L (Homo sapiens, UniProt Q6ZN32 1-361); settings: protein: recombinant; tags: N-terminal GST; dsDNA, one strand shown
# T7 sequence: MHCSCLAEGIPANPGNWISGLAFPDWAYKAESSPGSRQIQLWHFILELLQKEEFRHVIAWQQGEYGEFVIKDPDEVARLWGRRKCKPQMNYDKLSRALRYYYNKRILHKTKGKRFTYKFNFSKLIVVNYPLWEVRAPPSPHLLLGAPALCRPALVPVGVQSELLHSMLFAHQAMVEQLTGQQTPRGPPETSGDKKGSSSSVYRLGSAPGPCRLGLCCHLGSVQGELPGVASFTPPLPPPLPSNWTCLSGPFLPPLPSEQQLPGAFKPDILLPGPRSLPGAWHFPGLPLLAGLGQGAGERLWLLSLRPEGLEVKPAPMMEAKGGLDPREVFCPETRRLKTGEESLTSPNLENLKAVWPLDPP
# Method in brief: as §1
# ETS2 = target: T8, ETS2 (Homo sapiens, UniProt P15036 1-469); settings: protein: recombinant; tags: N-terminal GST; dsDNA, one strand shown
# T8 sequence: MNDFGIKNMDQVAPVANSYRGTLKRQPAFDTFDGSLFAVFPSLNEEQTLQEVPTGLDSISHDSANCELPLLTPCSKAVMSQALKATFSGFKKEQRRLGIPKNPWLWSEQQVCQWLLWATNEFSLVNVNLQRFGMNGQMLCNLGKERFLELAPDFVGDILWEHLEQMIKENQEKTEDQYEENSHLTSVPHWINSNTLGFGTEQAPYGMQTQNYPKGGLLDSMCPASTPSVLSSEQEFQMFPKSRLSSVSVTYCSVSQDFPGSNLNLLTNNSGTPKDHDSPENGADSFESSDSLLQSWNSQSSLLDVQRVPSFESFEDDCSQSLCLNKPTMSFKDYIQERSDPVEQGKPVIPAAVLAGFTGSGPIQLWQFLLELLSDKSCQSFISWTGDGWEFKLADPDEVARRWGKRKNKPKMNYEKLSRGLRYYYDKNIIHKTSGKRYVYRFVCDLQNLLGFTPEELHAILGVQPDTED
# Method in brief: as §1
# SPDEF = target: T9, SPDEF (Homo sapiens, UniProt O95238 1-335); settings: protein: recombinant; tags: N-terminal GST; dsDNA, one strand shown
# T9 sequence: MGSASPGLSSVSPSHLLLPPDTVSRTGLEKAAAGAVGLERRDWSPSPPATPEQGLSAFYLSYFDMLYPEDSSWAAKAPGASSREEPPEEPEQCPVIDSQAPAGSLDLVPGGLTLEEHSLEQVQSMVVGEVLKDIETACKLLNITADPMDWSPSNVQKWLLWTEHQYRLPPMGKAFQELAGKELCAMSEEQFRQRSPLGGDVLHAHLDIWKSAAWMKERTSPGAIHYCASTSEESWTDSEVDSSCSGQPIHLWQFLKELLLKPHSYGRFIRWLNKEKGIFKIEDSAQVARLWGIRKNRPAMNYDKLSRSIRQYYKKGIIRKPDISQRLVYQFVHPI
# Method in brief: as §1
# ETV7 = target: T10, ETV7 (Homo sapiens, UniProt Q9Y603 1-341); settings: protein: recombinant; tags: N-terminal GST; dsDNA, one strand shown
# T10 sequence: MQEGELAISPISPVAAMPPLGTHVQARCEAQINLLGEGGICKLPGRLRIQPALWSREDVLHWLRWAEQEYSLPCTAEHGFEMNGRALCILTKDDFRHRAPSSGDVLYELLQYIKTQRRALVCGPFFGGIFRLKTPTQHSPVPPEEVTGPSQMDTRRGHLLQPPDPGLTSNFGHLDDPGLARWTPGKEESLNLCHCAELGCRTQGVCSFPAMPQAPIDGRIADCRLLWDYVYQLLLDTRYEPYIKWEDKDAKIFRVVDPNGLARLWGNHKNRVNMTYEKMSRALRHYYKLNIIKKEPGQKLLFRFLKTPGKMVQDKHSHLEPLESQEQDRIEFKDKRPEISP
# Method in brief: as §1
# ELF5 = target: T11, ELF5 (Homo sapiens, UniProt Q9UKW6-2 1-255); settings: protein: recombinant; tags: N-terminal GST; dsDNA, one strand shown
# T11 sequence: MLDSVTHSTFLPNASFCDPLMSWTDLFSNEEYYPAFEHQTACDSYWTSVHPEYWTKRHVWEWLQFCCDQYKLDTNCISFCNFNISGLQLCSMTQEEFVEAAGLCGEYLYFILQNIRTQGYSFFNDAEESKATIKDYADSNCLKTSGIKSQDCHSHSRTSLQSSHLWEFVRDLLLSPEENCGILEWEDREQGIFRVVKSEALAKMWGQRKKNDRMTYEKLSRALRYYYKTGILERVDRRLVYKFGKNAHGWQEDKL
# Method in brief: as §1
# ETV3 = target: T12, ETV3 (Homo sapiens, UniProt P41162-2 1-143); settings: protein: recombinant; tags: N-terminal GST; dsDNA, one strand shown
# T12 sequence: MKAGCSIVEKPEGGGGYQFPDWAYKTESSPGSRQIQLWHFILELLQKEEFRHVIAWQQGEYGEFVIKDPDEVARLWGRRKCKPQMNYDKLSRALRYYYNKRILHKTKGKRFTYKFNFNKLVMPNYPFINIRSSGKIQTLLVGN
# Method in brief: as §1
# ETV6 = ETV6 (Homo sapiens, UniProt P41212 1-452); settings: protein: recombinant; tags: N-terminal GST; dsDNA, one strand shown
# Chain of ETV6 (P41212 whole entry): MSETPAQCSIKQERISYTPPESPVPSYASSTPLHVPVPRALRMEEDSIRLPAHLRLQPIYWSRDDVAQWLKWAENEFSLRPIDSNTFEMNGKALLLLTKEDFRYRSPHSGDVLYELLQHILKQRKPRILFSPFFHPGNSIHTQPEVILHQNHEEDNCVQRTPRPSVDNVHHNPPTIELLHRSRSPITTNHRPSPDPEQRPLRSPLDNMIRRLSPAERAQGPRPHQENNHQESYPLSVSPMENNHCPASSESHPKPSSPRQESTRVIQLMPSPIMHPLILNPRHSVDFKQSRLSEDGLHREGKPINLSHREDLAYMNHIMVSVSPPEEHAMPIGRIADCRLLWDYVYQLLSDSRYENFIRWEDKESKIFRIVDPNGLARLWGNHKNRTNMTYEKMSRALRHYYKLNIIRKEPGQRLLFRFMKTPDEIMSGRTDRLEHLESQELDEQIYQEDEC
# Method in brief: as §1
sequence,measurement,setting,value
AGATCC,binding signal,FEV,"1.14 fold enrichment (6-mer frequency, TF over GST control)"
same,binding signal,ETV5,"1.14 fold enrichment (6-mer frequency, TF over GST control)"
same,binding signal,HSF1,"1.11 fold enrichment (6-mer frequency, TF over GST control)"
same,binding signal,SPIC,"1.16 fold enrichment (6-mer frequency, TF over GST control)"
same,binding signal,ELF4,"1.14 fold enrichment (6-mer frequency, TF over GST control)"
same,binding signal,ELK4,"1.17 fold enrichment (6-mer frequency, TF over GST control)"
same,binding signal,ETV2,"1.06 fold enrichment (6-mer frequency, TF over GST control)"
same,binding signal,ELF3,"1.06 fold enrichment (6-mer frequency, TF over GST control)"
same,binding signal,CRX,"1.11 fold enrichment (6-mer frequency, TF over GST control)"
same,binding signal,ETV1,"1.14 fold enrichment (6-mer frequency, TF over GST control)"
same,binding signal,ERF,"1.08 fold enrichment (6-mer frequency, TF over GST control)"
same,binding signal,ETV3L,"1.13 fold enrichment (6-mer frequency, TF over GST control)"
same,binding signal,ETS2,"1.2 fold enrichment (6-mer frequency, TF over GST control)"
same,binding signal,SPDEF,"2.08 fold enrichment (6-mer frequency, TF over GST control)"
same,binding signal,ETV7,"1.03 fold enrichment (6-mer frequency, TF over GST control)"
same,binding signal,ELF5,"1.22 fold enrichment (6-mer frequency, TF over GST control)"
same,binding signal,ETV3,"1.21 fold enrichment (6-mer frequency, TF over GST control)"
same,binding signal,ETV6,"1.1 fold enrichment (6-mer frequency, TF over GST control)"
